Measured values from PubChem BioAssay.

Experiments:
[1] = test system: Human papillomavirus type 1a protein E7 (residues 44-93); experiment: HPV1a E7 fragment binders on microarrays, primary screen, biochemical, small-molecule microarray, residues 44-93, 635 nm fluorescence (AID 1108); conditions: small-molecule microarray binding, fluorescence 635 nm; higher = more signal;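 also: E7 fragment applied at 1 µg/mL in TBST for 1 h at 4 C; score combines spot fluorescence with its signal to noise ratio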
[2] = modulators of HCV replicon luciferase signal, primary screen, HCV replication inhibitor project, Huh7 cells, luciferase reporter (AID 1109); conditions: 48 h, higher = more signal;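 also: huh7 hepatoma cells harbouring a luciferase neomycin HCV replicon reporter; luciferase luminescence as measure of HCV replicon replication; test concentration not given here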
[3] = target: Left-right determination factor 2 (Homo sapiens) (UniProt O00292); experiment: LEFTY2 binders on small-molecule microarrays, primary screen, biochemical, small-molecule microarray, 635 nm fluorescence scan (AID 1110); conditions: LEFTY2 binding, higher = more signal
[4] = target: Calmodulin-1 (Homo sapiens) (UniProt P0DP23); experiment: CALM1 binders on microarrays, EGTA buffer, profiling panel, biochemical, small-molecule microarray, Cy5-labelled CALM1 (AID 1111); conditions: Cy5-CALM1 binding fluorescence, higher = more signal;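 also: labelled calmodulin applied in Tris saline Tween buffer holding calcium plus EGTA and DTT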
[5] = target: Calmodulin-1 (Homo sapiens) (UniProt P0DP23); experiment: calcium-bound CALM1 binders on microarrays, profiling panel, artefact control for SMM control-protein annotation, biochemical, small-molecule microarray, Cy5-labelled CALM1, plus calcium (AID 1112); conditions: Cy5-CALM1 binding fluorescence, higher = more signal;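 also: score merges spot fluorescence with signal to noise from triplicate slides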
[6] = small-molecule microarray binders of probe aWnt5a, primary screen, biochemical, biotinylated probe, 635/667 nm fluorescence (AID 1113); conditions: higher = more signal;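 also: score merges 667 nm fluorescence intensity with signal-to-noise per printed feature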
[7] = small-molecule microarray binders of probe aShh, primary screen, biochemical, biotinylated probe, 635/667 nm fluorescence (AID 1114); conditions: higher = more signal;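 also: probe is biotin-labelled aShh protein from a stem cell growth factor screen; measures binding of labelled protein to compounds printed on the slide; score merges feature fluorescence at 667 nm with signal-to-noise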
[8] = small-molecule microarray binders of probe aNog, primary screen, biochemical, biotinylated probe, 635/667 nm fluorescence (AID 1115); conditions: higher = more signal;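 also: probe is biotinylated aNog protein used at 0.15 µg/mL for 1 h at 4 C; z-score combines 667 nm fluorescence of each spot with its signal to noise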
[9] = target: Torsin-1A-interacting protein 1 (Homo sapiens) (UniProt Q5JTV8); experiment: LAP1 binders from COS7 cell lysate, primary screen, small-molecule microarray, 635/667 nm fluorescence (AID 1116); conditions: COS7-hLAP1 lysate binding, 635 nm fluorescence, higher = more signal
[10] = target: Alpha-bungarotoxin (Bungarus multicinctus) (UniProt P60615); experiment: alpha-bungarotoxin binders on microarray, profiling panel, artefact control for SMM control protein annotation, biochemical, small-molecule microarray, Alexa647 label, 635/667 nm fluorescence (AID 1117); conditions: alpha-BTX-A647 binding fluorescence, higher = more signal
Chain of Alpha-bungarotoxin (Bungarus multicinctus) (P60615 whole entry, looked up): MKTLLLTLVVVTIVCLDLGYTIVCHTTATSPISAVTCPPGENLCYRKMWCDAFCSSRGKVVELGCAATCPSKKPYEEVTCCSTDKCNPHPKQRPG

Chain of Torsin-1A-interacting protein 1 (Homo sapiens) (Q5JTV8 whole entry, looked up): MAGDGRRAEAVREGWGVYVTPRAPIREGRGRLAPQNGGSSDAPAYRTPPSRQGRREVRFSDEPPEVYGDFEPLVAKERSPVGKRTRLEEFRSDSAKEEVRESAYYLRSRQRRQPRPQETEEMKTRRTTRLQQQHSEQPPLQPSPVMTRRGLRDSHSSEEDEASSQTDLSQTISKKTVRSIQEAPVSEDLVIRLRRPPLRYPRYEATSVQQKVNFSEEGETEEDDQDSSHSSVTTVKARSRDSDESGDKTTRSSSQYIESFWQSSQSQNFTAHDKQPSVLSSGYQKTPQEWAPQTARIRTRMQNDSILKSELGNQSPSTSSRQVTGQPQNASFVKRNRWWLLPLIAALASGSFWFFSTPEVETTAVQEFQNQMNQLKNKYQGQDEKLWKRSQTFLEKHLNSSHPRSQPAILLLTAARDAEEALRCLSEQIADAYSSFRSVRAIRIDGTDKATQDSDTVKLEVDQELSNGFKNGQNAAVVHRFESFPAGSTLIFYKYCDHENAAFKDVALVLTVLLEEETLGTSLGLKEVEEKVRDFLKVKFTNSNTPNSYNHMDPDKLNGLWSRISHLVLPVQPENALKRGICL
Chain of Left-right determination factor 2 (Homo sapiens) (O00292 whole entry, looked up): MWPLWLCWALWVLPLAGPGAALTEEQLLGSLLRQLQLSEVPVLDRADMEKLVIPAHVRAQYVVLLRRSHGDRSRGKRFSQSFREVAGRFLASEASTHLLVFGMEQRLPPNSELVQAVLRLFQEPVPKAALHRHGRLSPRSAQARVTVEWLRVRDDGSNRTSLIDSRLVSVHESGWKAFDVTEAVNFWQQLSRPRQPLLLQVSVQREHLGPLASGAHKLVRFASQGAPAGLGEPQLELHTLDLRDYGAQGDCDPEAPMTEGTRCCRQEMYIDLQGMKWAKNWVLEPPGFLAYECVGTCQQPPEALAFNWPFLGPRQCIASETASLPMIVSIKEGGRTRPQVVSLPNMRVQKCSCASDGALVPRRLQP

Compound	composite z-score [1]	z-score [2]	composite z-score [3]	composite z-score [4]	composite z-score [5]	composite z-score [6]	composite z-score [7]	composite z-score [8]	composite z-score [9]	composite z-score [10]
CCc1cc2c(nc1CC)CCN(CCC(C)=NO[C@@H](C)c1cn([C@H](CO)Cc3ccccc3)nn1)C2	-0.296	-2.1	0.483	-0.41	-0.555	-0.096	-0.147	-0.203	-0.11	0.312
O=C1[C@H]2[C@H]3[C@H](O)[C@H](O)CC(=NOCc4ccccc4)[C@@H]3CC[C@H]2C(=O)N1C[C@@H]1CCCO1	-0.236	0.189	0.316	0.583	-0.0696	-0.117	-0.0553	-0.158	-0.126	0.879
C[C@@H]1NC(=O)[C@@H](C)COC(=O)[C@H](C)NC(=O)[C@@H](C)COC1=O	1.08	0.0151	0.737	-0.152	-0.521	-0.12	-0.243	0.0209	-0.143	0.144
COc1cc(O)c(C(=O)C=Cc2ccc3c(c2)OCO3)c(OC)c1	-2.33	-1.53	-0.143	0.283	-0.582	0.0438	-0.332	-0.219	-0.289	0.825
COC(=O)CC=C[C@@H](C)[C@@H](C=NO[C@@H](C)c1cc(-c2c(C)cc(C)cc2C)no1)NS(=O)(=O)c1ccc(C)cc1	-0.707	-1.6	-1.36	-0.3	0.573	-0.202	-0.138	0.0011	-0.436	-0.744
COc1cccc([C@H]2Oc3ccc(OC)cc3C(=NOC[C@@H](O)COCc3ccco3)[C@@H]2O)c1	-0.593	-1.04	-0.159	-2.33	-2.08	-0.278	-0.372	-0.539	-0.889	-0.799
COC(=O)[C@@H]1CC[C@@H](C)[C@H](c2ccc(Br)cc2)N1	-1.2	-0.198	0.445	-0.227	-0.0163	-0.136	-0.226	-0.247	-0.0359	-0.309
CCCNC(=O)OC[C@H]1O[C@H](CCON=Cc2ccc(C(=O)N3[C@H](c4ccc(C)cc4)[C@@H](C)CC[C@H]3C(=O)OC)cc2)C=C[C@@H]1Oc1ccc(OC)cc1	0.993	-1.85	0.534	0.263	-0.0711	0.111	-0.493	-0.0234	0.943	0.497
O=C1[C@H]2[C@H]3[C@H](O)[C@H](O)CC(=NO[C@@H]4O[C@H](CO)[C@@H](O)[C@H](O)[C@H]4O)[C@H]3CC[C@H]2C(=O)N1c1cccc(Oc2ccccc2)c1	0.583	-0.243	0.723	-0.0761	-0.474	-0.168	-0.349	-0.129	0.675	-0.0791
CON=C(C)CCC(=O)OC[C@H]1O[C@H](c2ccccc2)C=C[C@@H]1Oc1ccc(OC)cc1	-0.65	0.275	0.353	-0.515	-0.724	0.0257	-0.0769	-0.148	0.474	-0.0686
COc1ccc(O[C@@H]2[C@H](O)CO[C@@H]2C=Cc2ccccc2)cc1	0.16	0.238	0.138	0.0425	-0.665	-0.148	-0.399	-0.111	0.288	0.369
CC(C)CON=C1C[C@@H](O)[C@@H](O)[C@@H]2[C@@H]3C(=O)N(C(C)(C)C)C(=O)[C@@H]3CC[C@H]12	1.05	-0.451	-0.23	-0.302	0.412	-0.124	-0.262	0.0589	0.274	1.5
Cc1cc2c(c(=O)o1)[C@@H](O)[C@H]1O[C@H]1C2=O	-0.0158	0.73	0.384	-0.374	-0.876	-0.154	-0.243	-0.265	0.27	0.56
